An excerpt weighted towards active compounds, which were near 0.57% of everything screened.
CatB mixtures = cathepsin B inhibitors from pooled compounds, primary screen, biochemical, compound mixtures, AMC fluorescence. Purified cathepsin B, AMC dipeptide fluorescence. inhibition, %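 (ten-compound pools at 5 µM per compound and 50 µM total)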. 62,000 compounds, 0.06% hits. AID 488, 2006; in the data active = inhibition above about 22%, passing the limit was not always enough
CatB block = human cathepsin B inhibitors, primary screen, biochemical, fluorogenic substrate; P07858; purified cathepsin B, fluorescence; inhibition, %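 (tested at 10 µM)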; 63,000 compounds, 0.1% hits; in the data active = inhibition above about 21%
Cdc25B inh = inhibitors of Cdc25B phosphatase catalytic domain, primary screen, biochemical, OMFP fluorescence. recombinant Cdc25B, OMFP fluorescence Ex485/Em525. inhibition, %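 (compounds tested at 10 µM final in the well)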. 65,000 compounds, 0.1% hits. AID 368, 2006; in the data active = inhibition above about 50%
CatL block = inhibitors of human cathepsin L, biochemical. Procathepsin L (Homo sapiens), P07711. purified cathepsin L, fluorogenic substrate, fluorescence. inhibition, %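 (tested at 10 µM)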. 58,000 compounds, 0.17% hits. AID 460, 2006; in the data active = inhibition above about 45%
MKP-1 inh = MKP-1 phosphatase inhibitors, primary screen, biochemical, in vitro. recombinant MKP-1, OMFP hydrolysis fluorescence. inhibition, %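 (compounds tested at a single concentration somewhere between 10 and 100 µM)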. 65,000 compounds, 0.15% hits. AID 374, 2006;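 active = inhibition above about 50%, limit read from the data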
Target sequence (P28562 whole entry, looked up): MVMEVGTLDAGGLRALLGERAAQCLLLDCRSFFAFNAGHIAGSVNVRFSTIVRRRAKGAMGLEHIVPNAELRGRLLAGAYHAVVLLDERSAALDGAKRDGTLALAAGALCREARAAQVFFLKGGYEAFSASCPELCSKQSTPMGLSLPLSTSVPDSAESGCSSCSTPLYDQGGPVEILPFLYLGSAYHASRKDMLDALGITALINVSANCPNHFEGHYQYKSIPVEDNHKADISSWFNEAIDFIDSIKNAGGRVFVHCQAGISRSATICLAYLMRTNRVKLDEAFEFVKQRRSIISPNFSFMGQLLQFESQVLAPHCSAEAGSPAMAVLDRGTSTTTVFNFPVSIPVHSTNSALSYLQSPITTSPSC
CatS inh = inhibitors of human cathepsin S, biochemical, compound mixtures; recombinant cathepsin S, AMC dipeptide fluorescence, pooled mixtures; inhibition, %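 (tested at 5 µM per compound within 10-compound mixtures)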; 62,000 compounds, 0.06% hits; AID 501, 2006; in the data active = inhibition above about 32%, passing the limit was not always enough
Redox H2O2 = redox cycling hydrogen peroxide production, dose response, artefact control, biochemical, probe assessment | shares compounds with MKP-1 inh | Redox cycling H2O2 generation, DTT, phenol red/HRP | EC50, µM | 60 tested, under 10 active | AID 672, 2007; call rule not given here
Hits are given with their value; 0 = inactive; - = no result shown.

SMILES	CatB mixtures	CatB block	Cdc25B inh	CatL block	MKP-1 inh	CatS inh	Redox H2O2
O=C(Nc1ccccc1)c1ccc2nc(-c3ccco3)c(-c3ccco3)nc2c1	0	0	0	0	59	0	0
Cc1cccc(N2CCN(C(=O)CCn3c(=O)[nH]c4ccccc4c3=O)CC2)c1C	0	0	0	0	0	0	-
CC1CCCCC1NC(=O)CSc1nc2ccccc2c(=O)n1Cc1ccco1 (stereo unspecified)	0	0	0	0	0	0	-
COc1ccc(-c2cc3nc(C4CCN(C(=O)OC(C)(C)C)CC4)c(C(=O)O)cn3n2)cc1	0	0	0	0	65	0	0
O=C1Nc2ccccc2SC(c2ccccc2)C1O (stereo unspecified)	0	0	0	0	58	0	0
COc1ccc(NC(=O)CN2CCC3(O)CCCCC3C2c2ccccc2OC)cc1 (stereo unspecified)	0	0	0	0	0	0	-
